Source: paper PMC5540273 (PLoS ONE, 2017)

Assays:
Settings in all cases: concentration: 1 μM, replicates: in singlicate; n = 1
ERBB2 = tested on: ERBB2
ERBB3 = tested on: ERBB3
ERBB4 = tested on: ERBB4
ERK1 = tested on: T1, ERK1
T1 construct: gene MAPK3

ERK2 = tested on: T2, ERK2
T2 construct: gene MAPK1

ERK3 = tested on: T3, ERK3
T3 construct: gene MAPK6

ERK4 = tested on: T4, ERK4
T4 construct: gene MAPK4

ERK5 = tested on: T5, ERK5
T5 construct: gene MAPK7

ERK8 = tested on: T6, ERK8
T6 construct: gene MAPK15

ERN1 = tested on: ERN1
FAK = tested on: T7, FAK
T7 construct: gene PTK2

FER = tested on: FER
FES = tested on: FES
FGFR1 = tested on: FGFR1
FGFR2 = tested on: FGFR2
FGFR3 = tested on: FGFR3
FGFR4 = tested on: FGFR4
FGR = tested on: FGR
FLT1 = tested on: FLT1
FLT3-autoinhibited = tested on: FLT3-autoinhibited
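Note: KINOMEscan kinase panel screen.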

| Compound | %Inh (ERBB2) | %Inh (ERBB3) | %Inh (ERBB4) | %Inh (ERK1) | %Inh (ERK2) | %Inh (ERK3) | %Inh (ERK4) | %Inh (ERK5) | %Inh (ERK8) | %Inh (ERN1) | %Inh (FAK) | %Inh (FER) | %Inh (FES) | %Inh (FGFR1) | %Inh (FGFR2) | %Inh (FGFR3) | %Inh (FGFR4) | %Inh (FGR) | %Inh (FLT1) | %Inh (FLT3-autoinhibited) |
| --- | --- | --- | --- | --- | --- | --- | --- | --- | --- | --- | --- | --- | --- | --- | --- | --- | --- | --- | --- | --- |
| Cc1cccc(-c2nc(Nc3ccc4[nH]ncc4c3)c3ccccc3n2)n1 [GW857175] | 0% | 18% | 0% | 0% | 4% | 0% | 9% | 3% | 21% | 35% | 0% | 11% | 0% | 5% | 0% | 0% | 0% | 0% | 12% | 32% |
| COc1ccc(Nc2nccc(-c3cccc(NC(=O)c4cc5cc(F)ccc5[nH]4)c3)n2)cc1 [GSK1229782] | 58% | 29% | 34% | 13% | 17% | 17% | 24% | 28% | 0% | 2% | 1% | 43% | 27% | 21% | 0% | 13% | 2% | 60% | 17% | 0% |
| O=C(Nc1ccccc1)Nc1cccc(Oc2ccc3nccn3n2)c1 | 38% | 53% | 0% | 0% | 0% | 0% | 0% | 0% | 0% | 0% | 0% | 0% | 0% | 13% | 9% | 0% | 0% | 18% | 96.8% | 0% |
| CC(C)(C)c1ccc(C(=O)Nc2cn3cc(-c4cccnc4)ccc3n2)cc1 | 34% | 0% | 1% | 0% | 18% | 14% | 23% | 20% | 16% | 12% | 12% | 0% | 29% | 27% | 21% | 16% | 0% | 19% | 22% | 0% |
| CC(C)(C)c1ccc(C(=O)Nc2cn3cc(Cl)ccc3n2)cc1 | 14% | 0% | 0% | 0% | 0% | 0% | 0% | 0% | 0% | 0% | 0% | 4% | 0% | 12% | 0% | 0% | 0% | 0% | 43% | 0% |
| Cl.c1ccc(-c2n[nH]cc2-c2ccnc(-c3ccc(CN4CCOCC4)cc3)c2)nc1 [GW776245] | 3% | 52% | 2% | 0% | 12% | 0% | 0% | 9% | 0% | 0% | 31% | 3% | 3% | 0% | 15% | 20% | 1% | 22% | 26% | 0% |
| Nc1nc(-c2nccs2)c(-c2ccnc3ccccc23)s1 [GW693542] | 36% | 0% | 27% | 6% | 0% | 0% | 18% | 0% | 0% | 0% | 0% | 15% | 0% | 8% | 0% | 0% | 8% | 9% | 24% | 0% |
| CN1C(=O)C(Nc2ccc(Cl)c(C(=O)O)c2)=C(c2ccc(Cl)cc2)C1=O [SB-404290] | 0% | 0% | 8% | 0% | 0% | 0% | 0% | 1% | 0% | 0% | 7% | 5% | 0% | 0% | 0% | 0% | 0% | 0% | 0% | 22% |
| COc1ccc(CNC(=O)NC2CCN(c3ccnc(Nc4cc(OC)c(OC)c(OC)c4)n3)C2)cc1 (stereo not drawn) [GSK1379748] | 0% | 27% | 9% | 0% | 0% | 0% | 0% | 0% | 0% | 0% | 0% | 0% | 7% | 0% | 2% | 9% | 15% | 14% | 20% | 3% |
| COc1ccc(C2=C(Nc3cccc(C(=O)O)c3)C(=O)NC2=O)cc1 [SB-390765] | 0% | 0% | 0% | 0% | 7% | 19% | 1% | 10% | 7% | 21% | 13% | 0% | 21% | 13% | 13% | 14% | 0% | 6% | 4% | 17% |
| COc1ccccc1CNC(=O)c1cc(C(=O)c2ccccc2C)c[nH]1 [GSK364507] | 21% | 0% | 30% | 0% | 2% | 4% | 13% | 0% | 0% | 0% | 0% | 8% | 0% | 0% | 16% | 4% | 11% | 23% | 18% | 0% |
| O=S(=O)(c1ccc(-c2ccnc3[nH]ccc23)cc1)N1CCCC1 [GSK846226] | 0% | 0% | 0% | 0% | 0% | 11% | 30% | 0% | 0% | 35% | 0% | 12% | 0% | 0% | 0% | 12% | 2% | 16% | 22% | 8% |
| CS(=O)(=O)c1ccc(-c2c(-c3ncn[nH]3)sc(N3CCOCC3)c2C#N)cc1 | 41% | 13% | 12% | 0% | 37% | 25% | 12% | 0% | 10% | 21% | 0% | 14% | 42% | 32% | 9% | 5% | 0% | 40% | 13% | 2% |
| COc1ccccc1-c1ccc2c(NC(=O)C3CC3)n[nH]c2n1 [SB-711239] | 0% | 22% | 23% | 3% | 3% | 0% | 0% | 0% | 0% | 0% | 0% | 4% | 22% | 0% | 12% | 8% | 10% | 26% | 6% | 0% |
| Cc1cc(NCC(c2ccccc2)c2ccccc2)nc(NCc2ccc(C(F)(F)F)cc2)n1 [GW497681] | 21% | 1% | 27% | 0% | 0% | 0% | 5% | 0% | 0% | 0% | 0% | 0% | 0% | 0% | 0% | 20% | 1% | 20% | 11% | 0% |
